# In all, about 18,000 sequences were measured (“log2 normalized intensity”: median about 0.39, highest 2% from about 6.6 on). The sample as a whole holds a higher share of the highest values than the screen did.
# Biological target: T1, HNF4alpha2 (COS-7 nuclear extract) (Homo sapiens, UniProt P41235 1-474)
# T1 sequence: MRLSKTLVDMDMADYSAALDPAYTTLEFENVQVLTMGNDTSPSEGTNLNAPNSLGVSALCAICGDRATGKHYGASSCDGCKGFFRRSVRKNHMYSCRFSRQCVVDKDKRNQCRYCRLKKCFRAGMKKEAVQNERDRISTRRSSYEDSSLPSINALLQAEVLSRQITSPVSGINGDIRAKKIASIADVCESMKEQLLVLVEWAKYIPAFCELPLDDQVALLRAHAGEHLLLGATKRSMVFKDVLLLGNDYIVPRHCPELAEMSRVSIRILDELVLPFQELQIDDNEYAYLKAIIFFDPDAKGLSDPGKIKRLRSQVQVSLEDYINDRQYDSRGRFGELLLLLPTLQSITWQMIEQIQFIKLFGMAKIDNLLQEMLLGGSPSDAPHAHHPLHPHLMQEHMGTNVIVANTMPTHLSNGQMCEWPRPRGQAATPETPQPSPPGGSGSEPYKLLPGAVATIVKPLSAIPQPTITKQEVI
# Test: protein-binding microarray; COS-7 nuclear extract on double-stranded Agilent 4x180k PBM; binding buffer, salt, pH and temperature not given in the material; high values mean tight binding
# Conditions: chain copies: 2; label: 3' end of strand 1 on the slide; dsDNA, one strand shown
# In short: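 Nuclear extracts came from COS-7 cells transiently transfected by CaPO4 with a human HNF4α isoform expression vector. They were applied to a custom Agilent SurePrint G3 4x180k array of ~60-nt oligonucleotides, made double-stranded, with ~44,000 test sequences spotted in quadruplicate. Bound HNF4α was imaged at 2-µm resolution on an Agilent G2565CA scanner. Binding signal was taken as background-corrected, normalized gProcessedSignal from Agilent software.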
row,Sequence,binding signal [log2 normalized intensity]
1,TATTTAGACTCAGCATGTCTTCTGACCTTTGCCTAGGGAGATTAGAGTATCGGTCGA,6.51
2,GGAGATAACCCATCTGGGGAAAGTGCAAGGGCCTAGGGAGATTAGAGTATCGGTCGA,-0.913
3,GAATGACTTTGGGGAAATGACCTTTGTCCAGCCTAGGGAGATTAGAGTATCGGTCGA,8.8
4,GGGCCCTGACCTCAAGTGACCTTTGACCTCGCCTAGGGAGATTAGAGTATCGGTCGA,12.1
5,CTGCCAAATATTGGGCAATGCTAGGTCTTTGCCTAGGGAGATTAGAGTATCGGTCGA,-0.788
6,TACTTTGCTTCCAAGTTATGCAGACCTTTGGCCTAGGGAGATTAGAGTATCGGTCGA,2.14
7,GATGACATCATCTGTTTGTACGCGTCGAACGCCTAGGGAGATTAGAGTATCGGTCGA,-0.199
8,AGAGCAGGAATTCTGATCTTTGACCTCTCCGCCTAGGGAGATTAGAGTATCGGTCGA,7.34
9,TCATGGCTCACTGCACCTTGACCTCCTGGGGCCTAGGGAGATTAGAGTATCGGTCGA,4.99
10,GAGAAGTGAACTTTGCCCTCTCTTTCTGGAGCCTAGGGAGATTAGAGTATCGGTCGA,7.55
11,CTCATTCCTATTCGGTGCTGACCTTTGTTCGCCTAGGGAGATTAGAGTATCGGTCGA,7.77
12,TTCTGCCTTATCAGCGGCCCTGTGCTGCCCGCCTAGGGAGATTAGAGTATCGGTCGA,0.0914
13,ATTTGACAATTTACAGTGTTCAAAGGTAGCGCCTAGGGAGATTAGAGTATCGGTCGA,1.66
14,GTCTGCTGCCCAGACACACAATATTATGTTGCCTAGGGAGATTAGAGTATCGGTCGA,-0.79
15,TGCCCCTTCACATATTTTGAAAGAAAGAGAGCCTAGGGAGATTAGAGTATCGGTCGA,1.68
16,TCAGCCCACAGGTCAATCCAGGTTGCTGCCGCCTAGGGAGATTAGAGTATCGGTCGA,-0.646
17,ATGACCTTTGAGCAATAGGAAATGGGAGGGGCCTAGGGAGATTAGAGTATCGGTCGA,2.34
18,TCTTTTTGCCACTAGGGGTCACTGTCACATGCCTAGGGAGATTAGAGTATCGGTCGA,2.7
19,GAATGCAACCACACCAACATGGACTTTGTCGCCTAGGGAGATTAGAGTATCGGTCGA,6.09
20,TCCAGCATTCTTTTCCCCATACCAGGCAGTGCCTAGGGAGATTAGAGTATCGGTCGA,2.37
21,TAAACTTTTGATTGCTTAGGCTCTTGTTATGCCTAGGGAGATTAGAGTATCGGTCGA,-0.703
22,CTGCCAAAGCTCACAGATGTGGAATGAAACGCCTAGGGAGATTAGAGTATCGGTCGA,-0.0699

row,Sequence,binding signal [log2 normalized intensity]
1,GGAATGAGCAGGAACCTTGTGGTGGTGAAAGCCTAGGGAGATTAGAGTATCGGTCGA,1.01
2,TATGCCCCCCCACCCCACACACACACAGCAGCCTAGGGAGATTAGAGTATCGGTCGA,6.17
3,AAGAAAAGCCTTGTGGCAGTGAGAACAGGTGCCTAGGGAGATTAGAGTATCGGTCGA,0.143
4,AGATTCGGTGAGGGATTGTTTAGGTACAAAGCCTAGGGAGATTAGAGTATCGGTCGA,1.53
5,ACAGGGCTTGGGGTGGGGTTGGAGTCCAGAGCCTAGGGAGATTAGAGTATCGGTCGA,1.25
6,CATCTTTGAGCTGGATGACCTTTGTCCTGGGCCTAGGGAGATTAGAGTATCGGTCGA,8.57
7,TTCCACCTGGAATGCACTTGTTCCGGATAGGCCTAGGGAGATTAGAGTATCGGTCGA,1.11
8,GTAGGGCCAATCTCTGGCATGTATTTATCAGCCTAGGGAGATTAGAGTATCGGTCGA,0.384
9,TTTGGACTTTGGACTTGGGACTTTCGAGTTGCCTAGGGAGATTAGAGTATCGGTCGA,7.8
10,AGTGCGATGATCATGGCTCACTGCACCTTGGCCTAGGGAGATTAGAGTATCGGTCGA,0.629
11,TCATTGATGAGTGACCTTTGACCTCAGAGAGCCTAGGGAGATTAGAGTATCGGTCGA,9.89
12,AAAGTCTTTCTCTTTCAAGATAACAAGGCAGCCTAGGGAGATTAGAGTATCGGTCGA,1.37
13,TACCTGTGCAGATATTTAACCTTTGATCTGGCCTAGGGAGATTAGAGTATCGGTCGA,7.34
14,CTCTGATCCTAGTCTTTGCCCCACTGCAAGGCCTAGGGAGATTAGAGTATCGGTCGA,2.95
15,TGCACATTCCCTCCAGCAGGGGATGCCCTTGCCTAGGGAGATTAGAGTATCGGTCGA,2.38
16,GAACTTTGACTTATTTAGTAGTGGCAAGAGGCCTAGGGAGATTAGAGTATCGGTCGA,2.7
17,CTGATTTAGCTATTTGACCTTCGGCCTCAAGCCTAGGGAGATTAGAGTATCGGTCGA,8.16
18,GTCCAAGATGGCAATGTTCCTGCTCTGTCAGCCTAGGGAGATTAGAGTATCGGTCGA,-0.996
19,TAAGCTACTGAAAATGACCTTTGTTCCCTGGCCTAGGGAGATTAGAGTATCGGTCGA,8.2
20,TGTAGGTAAGCACAAAGTACAGCTTTTTGTGCCTAGGGAGATTAGAGTATCGGTCGA,1.13
21,TCTTAACATCAGAAGTTGGACTTTGTACATGCCTAGGGAGATTAGAGTATCGGTCGA,9.62
22,TCAGTTTGGCTCTTATGTCCCTCCTGACCTGCCTAGGGAGATTAGAGTATCGGTCGA,3.25

row,Sequence,binding signal [log2 normalized intensity]
1,TGCAAGTTACCTTGGGGTCAAAGTACATCCGCCTAGGGAGATTAGAGTATCGGTCGA,8.65
2,TTATCTTACATGCCTTATCTGGTTCAAAGGGCCTAGGGAGATTAGAGTATCGGTCGA,2.9
3,AAGCATTTGGAGATTGCCACCTTGGTGAGAGCCTAGGGAGATTAGAGTATCGGTCGA,0.715
4,GAACTTTGACCACCTACTGTTTGTGCAGAGGCCTAGGGAGATTAGAGTATCGGTCGA,4.13
5,ATAAGACACATTCCATGCTTATCAGTGTACGCCTAGGGAGATTAGAGTATCGGTCGA,0.893
6,CCCAGGTCCAGCCTTTGGGCAGGGGCATCCGCCTAGGGAGATTAGAGTATCGGTCGA,-0.72
7,GGTGGGCTGCTCCCAGTGCCCTTTGAACTCGCCTAGGGAGATTAGAGTATCGGTCGA,8.32
8,TAGTAGGGTCAAAGTCTGGATCCGTTAACAGCCTAGGGAGATTAGAGTATCGGTCGA,4.3
9,TCACAGTGTGGGGCAAATCTGAGGTCAAAGGCCTAGGGAGATTAGAGTATCGGTCGA,2.22
10,TCCAAAAGGGCAGCAGTAACCCCCCAGGAGGCCTAGGGAGATTAGAGTATCGGTCGA,3.7
11,CTATTGTCCTATGACCCTGCCAAATCCCCCGCCTAGGGAGATTAGAGTATCGGTCGA,4.52
12,CCTGACCCCCAGTGGAATGTGCCCTTTGACGCCTAGGGAGATTAGAGTATCGGTCGA,4.95
13,ATCTCAAATAGCTGGGTCTCACTCTGACCCGCCTAGGGAGATTAGAGTATCGGTCGA,3.32
14,CCTCTGTCTCTCAGGCACAGCTCGACCTTTGCCTAGGGAGATTAGAGTATCGGTCGA,5.94
15,TCTTCTTCTGGGGACTTCGGTCTTTTTTCTGCCTAGGGAGATTAGAGTATCGGTCGA,2.18
16,CCCCCACTGCCTGACCCCAAGTAATAGCCGGCCTAGGGAGATTAGAGTATCGGTCGA,5.25
17,CATTGACTTTGCCTTTTGGCTAAAGTCCAAGCCTAGGGAGATTAGAGTATCGGTCGA,4.16
18,GTGACCTTTGACCTCAGAGAGCCGGAAACTGCCTAGGGAGATTAGAGTATCGGTCGA,7.21
19,AAGGGCTGAGGTTAAAGTCCACATTCTTTAGCCTAGGGAGATTAGAGTATCGGTCGA,5.76
20,CAGAGGCTTCCTCTTTGGTGCAAAGGTCAGGCCTAGGGAGATTAGAGTATCGGTCGA,6.86
21,AATCCCTTAGGCTTTTGCACTTTACTCAGAGCCTAGGGAGATTAGAGTATCGGTCGA,3.14
22,TTCTGCCCCTTGCTCCTGCTTGCTGGCTTTGCCTAGGGAGATTAGAGTATCGGTCGA,1.2

row,Sequence,binding signal [log2 normalized intensity]
1,TTGGACTTTGTACATTCCAAATACGATAATGCCTAGGGAGATTAGAGTATCGGTCGA,5.36
2,CCCAGGTCACCCACAACCTACCCTTTGCCCGCCTAGGGAGATTAGAGTATCGGTCGA,3.99
3,CAGGCTGTTTTCCTATAGATTTGTTAAATCGCCTAGGGAGATTAGAGTATCGGTCGA,1.13
4,ATACAGAATCAATGCCTGATTCCAAAGTCCGCCTAGGGAGATTAGAGTATCGGTCGA,5.95
5,TGTCATCTAGACCTGGACTTGAAGCCAGACGCCTAGGGAGATTAGAGTATCGGTCGA,-0.168
6,TGGGCCCCACAGTGCATCTGATAAGGTTGTGCCTAGGGAGATTAGAGTATCGGTCGA,0.921
7,TACTCATGTGGTCCTAAGACTAACCTTTGAGCCTAGGGAGATTAGAGTATCGGTCGA,6.33
8,AAGGCTAGTCTTCTTTGGGGCTTAGATAGCGCCTAGGGAGATTAGAGTATCGGTCGA,0.431
9,GGGGCAGAGTGAGCAGCACTTTTGGAGTTTGCCTAGGGAGATTAGAGTATCGGTCGA,1.51
10,TTGGAGAATGCCTTTTGTGTAGGAGTACACGCCTAGGGAGATTAGAGTATCGGTCGA,1.7
11,TGCTAGAGTACTTGGACTTTAACCTTTAGAGCCTAGGGAGATTAGAGTATCGGTCGA,9.24
12,GTGATGACCCCATACTTCAGCAATTTCTTAGCCTAGGGAGATTAGAGTATCGGTCGA,1.12
13,CACACACACACACACACCCCACACACCAAAGCCTAGGGAGATTAGAGTATCGGTCGA,3.12
14,CGACCCCTCGAGGCAACCTTTGACCTGGTAGCCTAGGGAGATTAGAGTATCGGTCGA,7.48
15,GGGGCCCCATCGACCTTTGCTCCCGACTCTGCCTAGGGAGATTAGAGTATCGGTCGA,8.11
16,CTGGATGACCTTTGTCCTGGCACAACTGGAGCCTAGGGAGATTAGAGTATCGGTCGA,5.84
17,CTAAGAGATTTGAATATGTACATGGACTTTGCCTAGGGAGATTAGAGTATCGGTCGA,6.19
18,TTCATTCTTTAAGGACCACATCAAAGGTCAGCCTAGGGAGATTAGAGTATCGGTCGA,4.7
19,AACTTCTTCCAATGAAAGGTTAACCTGCTGGCCTAGGGAGATTAGAGTATCGGTCGA,1.36
